Screening data deposited in PubChem BioAssay by National Center for Advancing Translational Sciences (NCATS).
BAZ2B block – qHTS Assay for Inhibitors of BAZ2B; actives 4.4% (n = 360,000); AlphaScreen BAZ2B-H3K14Ac peptide displacement; Bromodomain adjacent to zinc finger domain protein 2B (Homo sapiens), Q9UIF8; Potency, µM (highest dose often 114 µM), hits mostly inhibitors; note: nearly all actives have a fitted effect of over 60% in size
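Multi-concentration screen (max 110 uM) measuring displacement of acetylated histone H3 peptide from BAZ2B by AlphaScreen, using 50 nM protein, 50 nM peptide and 10 ug/mL streptavidin donor plus Ni-chelate acceptor beads.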
Sfp inh – qHTS Assay for Inhibitors of Bacillus subtilis Sfp phosphopantetheinyl transferase (PPTase); AID 1490, 2009; actives 3.5% (n = 310,000); 4'-phosphopantetheinyl transferase ffp (Bacillus subtilis), Q9F4F7; Potency, µM, hits mostly inhibitors; Biochemical Sfp PPTase activity, qHTS;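 note: the enzyme is Sfp with the accession as filed and its product quenches rhodamine fluorescence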
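Compounds were incubated with enzyme (final 15 nM) for 15 min at room temperature before substrate addition started the reaction. Fluorescence at 525 nm excitation, 598 nm emission was recorded immediately and after 30 minutes.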
HP1b chromo inh – HTS for Inhibitors of HP1-beta Chromodomain Interactions with Methylated Histone Tails. Chromobox protein homolog 1 (Homo sapiens), P83916. AlphaScreen HP1-beta / biotin-H3K9me3 peptide binding. Potency, µM (doses to about 114 µM), most hits filed as inhibitors. actives 0.56% (n = 390,000). AID 540317, 2011; note: nearly all actives have a fitted effect of over 70% in size
Target sequence (P83916 whole entry, looked up): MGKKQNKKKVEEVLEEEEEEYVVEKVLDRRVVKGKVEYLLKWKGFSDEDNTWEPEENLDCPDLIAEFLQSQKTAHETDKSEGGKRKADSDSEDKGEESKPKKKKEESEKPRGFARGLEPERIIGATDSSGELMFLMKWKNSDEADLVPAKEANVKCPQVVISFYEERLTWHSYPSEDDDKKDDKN
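Compound inhibition of the preformed complex between 50 nM HP1-beta and 50 nM biotinylated H3K9me3 peptide was read by AlphaScreen. Buffer was PBS pH 7.4 with 0.01% Tween-20. Incubations ran 30 min at room temperature, with 10 ug/mL donor/acceptor beads.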
G9a block – qHTS Assay for Inhibitors of Histone Lysine Methyltransferase G9a | actives 8.8% (n = 350,000) | AID 504332, 2011 | G9a H3K9 monomethylation, AlphaScreen, 2 h | Histone-lysine N-methyltransferase EHMT2 (Homo sapiens), Q96KQ7 | Potency, µM (doses to about 102 µM), usual class: inhibitors; note: nearly all actives have a fitted effect of over 75% in size
Target sequence (Q96KQ7 913-1193 limits assumed): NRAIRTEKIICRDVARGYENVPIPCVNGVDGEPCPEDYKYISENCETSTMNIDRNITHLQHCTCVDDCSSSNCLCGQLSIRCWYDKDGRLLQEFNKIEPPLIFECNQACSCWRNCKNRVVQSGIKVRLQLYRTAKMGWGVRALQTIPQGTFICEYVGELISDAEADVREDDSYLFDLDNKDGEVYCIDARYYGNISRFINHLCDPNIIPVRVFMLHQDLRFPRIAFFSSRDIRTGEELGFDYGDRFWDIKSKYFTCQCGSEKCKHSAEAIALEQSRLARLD
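Using a bead-based AlphaScreen, monomethylated H3K9 product from 2 h room-temperature reactions (G9a 20 nM, peptide 500 nM, SAM 20 uM) was detected with 0.5 ug/mL rabbit anti-H3K9me1 antibody.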
JMJD2A Tudor – qHTS Assay for Inhibitors of JMJD2A-Tudor Domain. Lysine-specific demethylase 4A (Homo sapiens), O75164. AlphaScreen JMJD2A-Tudor / H3K4me3 peptide binding. Potency, µM (doses to about 114 µM), actives largely listed as inhibitors. actives 4.4% (n = 390,000); note: nearly all actives have a fitted effect of over 50% in size
Large screens that a line does not name were inactive. Rows were chosen to be rich in hits. Some 12% of all compounds tested hit in one or more screens of this group. Calls come from the whole dose curve; as a rule, active = well fitted curve in the direction sought with a large enough effect; inconclusive = small, poorly fitted or top-dose-only effect, or another doubt; inactive = no such curve, though single readings can be large; an effect the other way counts as inactive or inconclusive.

CCCCOC(=O)CSC1=C(C#N)C(c2ccccc2OCC)C(C#N)C(=O)N1 (stereo not drawn)	BAZ2B block 50µM
Cc1ccc(S(=O)(=O)Nc2nnc(C(C)(C)C)s2)cc1	G9a block 4.47µM
COc1ccc(/C=C(\NC(=O)c2ccc([N+](=O)[O-])cc2)C(=O)NCCCn2ccnc2)cc1	BAZ2B block inconclusive
COc1ccc(CNCCCSc2nnnn2C)c(OC)c1	none (no result: Sfp inh)
Cc1ccc2nc(COc3cccc(NC(=O)COc4ccccc4F)c3)cc(=O)n2c1	none (no result: Sfp inh)
O=Cc1ccccc1C=O	Sfp inh 11µM, G9a block inconclusive (no result: BAZ2B block, HP1b chromo inh, JMJD2A Tudor)
COc1cccc(/C=C(/C#N)c2ccc(F)cc2)c1OCc1cccc(C(=O)O)c1	none
O=C(O)Cc1sc(-c2ccccc2)nc1-c1ccccc1	G9a block inconclusive
CCNC(=O)NC(=O)C(C)Sc1nnc(COc2ccccc2Cl)o1 (stereo not drawn)	BAZ2B block inconclusive, G9a block 18µM, JMJD2A Tudor inconclusive
Cc1ccn(CCC(=O)N2CCc3ccccc32)n1	none
CCOC(=O)c1ccc(NC(=O)c2cc3c(=O)n(C)c4ccccc4c3n2C)cc1	none (no result: Sfp inh)
Cc1ccc(S(=O)(=O)N(C)C)cc1NC(=O)Nc1ccccc1F	G9a block 50µM
Oc1ccc2ccccc2c1CN1CCN(C/C=C/c2ccccc2)CC1	BAZ2B block inconclusive, G9a block 10µM, JMJD2A Tudor inconclusive
C#CCCCO/N=C1/[C@H]2O[C@@H]2[C@@H](O)[C@H]2[C@H]1CCn1c(=O)n(-c3ccccc3)c(=O)n12	none (no result: BAZ2B block, HP1b chromo inh, G9a block, JMJD2A Tudor)
CCOC(=O)c1sc2ncn(CC(=O)Nc3ccc(OC)c(Cl)c3)c(=O)c2c1C	none (no result: Sfp inh)
COc1ccccc1C(=O)NCC(c1ccc(N(C)C)cc1)N1CCc2ccccc21 (stereo not drawn)	BAZ2B block 10µM, HP1b chromo inh 11.2µM, G9a block 14.1µM, JMJD2A Tudor 11.2µM (no result: Sfp inh)
CCCCCCCc1n[nH]c(=S)n1Cc1ccccc1	JMJD2A Tudor inconclusive (no result: G9a block)
COC(=O)C1C2C=CC3(CN(Cc4ccco4)C(=O)C13)O2 (stereo not drawn)	Sfp inh 13µM, G9a block inconclusive
C[C@H](CO)N1C[C@H](C)[C@@H](CN(C)C(=O)Nc2ccccc2)Oc2ccc(NC(=O)Cn3cnnn3)cc2C1=O	none (no result: BAZ2B block, Sfp inh, G9a block)
Cc1cc(Cl)ccc1OCC(=O)n1cc(C(=O)c2cc(Cl)ccc2O)cn1	G9a block 79µM (no result: HP1b chromo inh, JMJD2A Tudor)
COc1ccc(NC(=O)CN2CCCN(S(=O)(=O)c3ccc(Br)cc3)CC2)c(OC)c1	BAZ2B block inconclusive, G9a block inconclusive (no result: Sfp inh)
Cc1sc2ncnc(SCc3ccc(C(=O)O)cc3)c2c1C	G9a block 44.7µM
COc1ccccc1-c1c(C)nn2c(C(F)(F)F)cc(-c3ccccc3)nc12	BAZ2B block inconclusive, G9a block 8.9µM (no result: Sfp inh)
Cc1ccccc1C(OCCN(C(C)C)C(C)C)c1ccccc1 (stereo not drawn)	BAZ2B block inconclusive, HP1b chromo inh inconclusive, G9a block 28µM, JMJD2A Tudor 0.89µM
CSc1nc(SCC(=O)O)c2sc3nc(-c4ccccc4)c4c(c3c2n1)CCC4	BAZ2B block 22µM, HP1b chromo inh inconclusive, G9a block 18µM, JMJD2A Tudor 28µM
CC(=O)c1ccc(NC(=O)Cn2cnc(S(=O)(=O)N3CCc4ccccc43)c2)cc1	none
COc1ccc(OC)c(CNC(=O)c2ccc3c(c2)c(C)c(C)n3C)c1	BAZ2B block 35µM, G9a block inconclusive, JMJD2A Tudor inconclusive (no result: Sfp inh)
CCCCC[C@H](O)/C=C/C=C\C/C=C\C=C\[C@@H](O)CCCC(=O)O	none (no result: BAZ2B block, HP1b chromo inh, G9a block, JMJD2A Tudor)
CCOC(=O)C1=C(CBr)NC(=O)NC1C (stereo not drawn)	BAZ2B block 50µM, G9a block 28µM, JMJD2A Tudor inconclusive
CCC(CC)c1nn2c(=O)cc(COc3ccc(NC(=O)c4ccccc4C)cc3)nc2s1	none (no result: Sfp inh)
O=C(CSc1nccc(=O)[nH]1)N1N=C2/C(=C/c3ccco3)CCCC2C1c1ccco1 (stereo not drawn)	Sfp inh 10µM, HP1b chromo inh inconclusive, G9a block inconclusive, JMJD2A Tudor 45µM (no result: BAZ2B block)
O=C(O)c1ccc(N=Cc2c(O)ccc3ccccc23)cc1	G9a block 1.1µM, JMJD2A Tudor inconclusive
Cc1csc(NC(=O)C2C3C=CC(O3)C2C(=O)O)n1 (stereo not drawn)	Sfp inh inconclusive, G9a block inconclusive, JMJD2A Tudor 25µM
COCc1nnc(NC(=O)c2ccc(S(=O)(=O)N3CCCCCC3)cc2)o1	BAZ2B block inconclusive, JMJD2A Tudor 79.4µM
Nc1c(-c2nc(-c3ccccc3Cl)no2)nnn1-c1ccccc1C(F)(F)F	none (no result: Sfp inh)
COc1ccc(C(=O)NC(=S)NNC(=O)Cc2cccs2)cc1	G9a block 11µM, JMJD2A Tudor inconclusive
COc1ccc(N2CCN(C(=O)COC(=O)c3ccc(CSC)o3)CC2)cc1	BAZ2B block inconclusive, G9a block 16µM (no result: Sfp inh)
Nc1cc(Cc2ccccc2)ccc1O	HP1b chromo inh 45µM, JMJD2A Tudor 3.2µM (no result: BAZ2B block, Sfp inh, G9a block)
CC(NC(=O)Oc1cccc2ccccc12)c1ccccc1 (stereo not drawn)	none (no result: BAZ2B block, Sfp inh, G9a block)
Cc1nnc(N/N=C/c2ccccc2C(F)(F)F)n1N	G9a block 45µM
CCn1c(CNS(=O)(=O)c2ccc(Br)cc2)n[nH]c1=S	G9a block 35.5µM, JMJD2A Tudor 22.4µM
CCOc1ccc(CNC(=O)Nc2ccccc2)cc1	none
COc1ccc(/C=C/C(=O)Nc2ccc(Cl)cc2Cl)cc1	none (no result: Sfp inh)
CCOC(=O)c1ccc(S(=O)(=O)N2CC(=O)Nc3ccccc32)cc1	G9a block 10µM
CN(C)S(=O)(=O)c1cccc(-c2nnc(SCCNCCO)n2-c2ccc(F)cc2)c1	BAZ2B block 79µM, G9a block inconclusive, JMJD2A Tudor 50µM
